This passage reports Inhibition results from ChEMBL document CHEMBL1157539, “Thousands of chemical starting points for antimalarial lead identification” (Nature, 2010).

Holding throughout (format): functional
For experiment [1], the system named is Plasmodium falciparum. The experiment is described as follows: GSK_TCMDC: Inhibition of Plasmodium falciparum 3D7 in whole red blood cells, using parasite LDH activity as an index of growth. Test compounds present at 2uM.
The test system of experiment [2] is Plasmodium falciparum. The experiment is described as follows: GSK_TCMDC: Inhibition of Plasmodium falciparum Dd2 in whole red blood cells, using parasite LDH activity as an index of growth. Test compounds present at 2uM.
The subject of experiment [3] is HepG2. Briefly: GSK_TCMDC: Percent inhibition of human HepG2 cell line. Test compounds present at 10uM.

Consider `O=C(NCCCCCN1CCC(c2c[nH]c3ccccc23)CC1)Nc1cccc(C(F)(F)F)c1`, for which the figures for the Inhibition in experiment [1], in experiment [2] and in experiment [3] were 97%, 11% and 51%, respectively.
Take `O=C(c1cccc(Cl)c1)N1CCN(c2ccc([N+](=O)[O-])c(NC3CC3)c2)CC1`: the Inhibition was 100% in experiment [1], 79% in experiment [2] and 11% in experiment [3].
The like results for `Br.COc1ccc(CC(C)CON2C(N)=NC(N)=NC2(C)C)cc1` (stereo not drawn) were, in that order, 94%, 96% and 59%.
For `COc1ccc(-c2cc(C(F)(F)F)n3ncc(C(=O)Nc4cc(C)ccc4O)c3n2)cc1OC`, the Inhibition was 100% in experiment [1], 100% in experiment [2] and 2% in experiment [3].
Consider `CCN(CC)C(=S)N/N=C1/C(=O)Nc2c(C)cccc21`, for which the results for the Inhibition in experiment [1], in experiment [2] and in experiment [3] were 94%, 69% and 28%, respectively.
For the compound `CC(=O)Oc1cc(C)ccc1C1CCN(CCCCNC(=O)c2ccc(NC(=O)c3ccc(Cl)cc3)cc2)CC1`, the results for the Inhibition in experiment [1], in experiment [2] and in experiment [3] were 100%, 57% and 12%, respectively.
As to `Cl.Nc1ccc(-c2cc(Cl)cc(Cl)c2)cc1-c1cc2ccccc2[nH]1`, the figures for the Inhibition in experiment [1], in experiment [2] and in experiment [3] were 100%, 97% and 0%, respectively.
As for `CC(C)(C)c1ccc2[nH]c(-c3ccc(/C=C/C(=O)NC4CCN(Cc5ccccc5)CC4)cc3)nc2c1`, the Inhibition in experiment [1] is 100%; in experiment [2], 96%; in experiment [3] it was 45%.
Consider `O=C(Nc1cccc(CN2CCCN(CCc3ccccc3)CC2)c1)c1ccc(Cl)c(Cl)c1.O=C(O)C(F)(F)F`, for which the Inhibition is 86% in experiment [1], 15% in experiment [2] and 41% in experiment [3].
The like results for `CCn1cc(C(=O)O)c(=O)c2cc(F)c(N3CCN(S(=O)(=O)c4ccc(N)cc4)CC3)cc21` were, in that order, 90%, 79% and 0%.
With `CCCNCc1ccc(-c2ccc(CN(Cc3cnc(C)cn3)C(=O)CC#N)cc2)nc1.O=C(O)C(F)(F)F`, the Inhibition in experiment [1] is reported as 92%; in experiment [2] it was 0%; in experiment [3] it was 4%.
As for `COc1cc(NC(=O)N2CCOC(CCN3CCC4(CCc5ccccc54)CC3)(c3ccc(Cl)c(Cl)c3)C2)cc(OC)c1` (stereo not drawn), the Inhibition in experiment [1] came out at 87%; in experiment [2], 50%; in experiment [3] it was 29%.
For the compound `CC(C)C[C@H](NC(=O)c1cc2cc(OCCN3CCNCC3)ccc2o1)C(=O)NC1CC[C@@H](C)N(C(=O)Nc2ccc(Cl)cc2)CC1=O.O=C(O)C(F)(F)F` (stereo partly drawn), the Inhibition amounted to 90% in experiment [1], 92% in experiment [2] and 0% in experiment [3].
The like results for `COc1ccc(C2C(C(=O)Nc3ccc4c(c3)OCO4)c3cc(OC)c(OC)cc3C(=O)N2C)cc1` (stereo not drawn) were, in that order, 89%, 54% and 12%.
Take `CC(=NNC(S)=NC(c1ccccc1)c1ccccc1)c1ccccn1`: the Inhibition in experiment [1] is listed as 98%; in experiment [2], 97%; in experiment [3] it was 45%.
The like results for `COc1ccc(-n2cc(C(=O)c3cc(Br)ccc3O)cc(C#N)c2=O)cc1Cl` were, in that order, 99%, 23% and 29%.
For `Cc1sc2cc(Cl)cc(Cl)c2c1S(=O)(=O)Nc1ccc2nccc(N3CCNCC3)c2c1.Cl`, the Inhibition was found to be 100% in experiment [1], 99% in experiment [2] and 24% in experiment [3].
With `Cl.Fc1cccc(COc2ccc(Nc3ncnc4sc(C#C[C@H]5CCCN5)cc34)cc2F)c1`, the Inhibition in experiment [1] is listed as 98%; in experiment [2] it was 17%; in experiment [3], 13%.
Consider `Cc1cccc2nc(-c3ccc(-c4cccc(CNCCNC(=O)c5ccnn5C)c4)cc3)[nH]c12.O=C(O)C(F)(F)F`, for which the Inhibition was determined as 100% in experiment [1], 92% in experiment [2] and 17% in experiment [3].
For `Cc1nc(C)c(-c2ccc(Cl)cc2Cl)c(O)c1Br`, the results for the Inhibition in experiment [1], in experiment [2] and in experiment [3] were 87%, 57% and 3%, respectively.
`CCN(CC)CCCNc1ncc2c(-c3ccc(NC(=O)Nc4cc(C(F)(F)F)ccc4F)c(F)c3)nn(C)c2n1.O=C(O)C(F)(F)F`: the figures for the Inhibition in experiment [1], in experiment [2] and in experiment [3] were 94%, 68% and 100%, respectively.
Regarding `CN(C)c1ccc(-c2ccc(C(=O)NC3CCN(Cc4ccc(C(C)(C)C)cc4)CC3)s2)cc1.O=C(O)C(F)(F)F`, the Inhibition in experiment [1] is reported as 95%; in experiment [2], 59%; in experiment [3] it was 35%.
Consider `Cc1nc(Nc2ccc(F)cc2)nc(N2CCc3ccccc3C2C)c1CO` (stereo not drawn), for which the values for the Inhibition in experiment [1], in experiment [2] and in experiment [3] were 100%, 95% and 0%, respectively.
The corresponding values for `CCCN1CCN(CC(O)CNC(=O)Nc2ccc(Cl)cc2)CC1.O=C(O)C(F)(F)F` (stereo not drawn) are 100%, 100% and 6%.
As for `CCc1c[nH]c2c(N(c3ccccc3)S(C)(=O)=O)cc(C(=O)N[C@@H](Cc3ccccc3)[C@H](O)CNC(C)(C)CCCC(C)C)cc12.O=CO`, the Inhibition came to 98% in experiment [1], 96% in experiment [2] and 99% in experiment [3].
Turning to `CCOc1ccc2nc(NC(=O)c3csnn3)sc2c1`, the Inhibition in experiment [1] turned out to be 100%; in experiment [2], 98%; in experiment [3] it was 6%.
With `Cc1ccc2[nH]c(-c3cc(-c4ccc(OCc5ccccc5)cc4)cnc3N)nc2c1.O=C(O)C(F)(F)F`, the Inhibition in experiment [1] is listed as 91%; in experiment [2], 87%; in experiment [3] it was 33%.
As for `COc1cc2nc(N3CCC(CNC(=O)c4ccc(-c5ccc(-c6noc(C)n6)cc5)cc4)CC3)nc(N)c2cc1OC`, the Inhibition came to 98% in experiment [1], 100% in experiment [2] and 96% in experiment [3].
With `CC1(C)CCC(C)(C)c2c1ccc(C1CCN(CCCCNC(=O)c3ccc(-c4ccc(C#N)cc4)cc3)CC1)c2O`, the Inhibition worked out at 100% in experiment [1], 85% in experiment [2] and 81% in experiment [3].
As for `Cl.O=c1cc(NCCCNCc2sc(Br)c(Br)c2Br)[nH]c2ccccc12`, the Inhibition is recorded as 90% in experiment [1], 38% in experiment [2] and 0% in experiment [3].
Turning to `CC(C)CCN1CCCN(Cc2ccc(C(=O)Nc3ccc(Cl)cc3)cc2)CC1.O=C(O)C(F)(F)F`, the Inhibition came to 94% in experiment [1], 15% in experiment [2] and 46% in experiment [3].
Turning to `COc1ccc(CNCc2cccc(-c3ccc(-c4nc5cccc(C)c5[nH]4)s3)c2)cc1.O=C(O)C(F)(F)F`, the Inhibition worked out at 100% in experiment [1], 65% in experiment [2] and 24% in experiment [3].
With `Cc1ccc(CNC(=O)c2cc3c(=O)n4cccc(C)c4nc3n(CCN3CCOCC3)c2=N)cc1`, the Inhibition is reported as 97% in experiment [1], 21% in experiment [2] and 31% in experiment [3].
The corresponding values for `COc1ccc(CN2CCN(CCCCNC(=O)c3ccc(NC(=O)c4ccc(Cl)cc4)cc3)CC2)c(OC)c1` are 94%, 0% and 25%.
On to `CNC(=O)c1cc(S(=O)(=O)N2CCN(c3ccccn3)CC2)c(C)s1`, for which the Inhibition is on record as 91% in experiment [1], 52% in experiment [2] and 0% in experiment [3].
Consider `Fc1cccc(C=NN=c2cc[nH]c3ccccc23)c1`, for which the results for the Inhibition in experiment [1], in experiment [2] and in experiment [3] were 100%, 72% and 3%, respectively.
Consider `Oc1ccc(Nc2nc(NCc3ccco3)c3ccccc3n2)cc1`, for which the values for the Inhibition in experiment [1], in experiment [2] and in experiment [3] were 100%, 78% and 7%, respectively.
The like results for `Cc1cc(=NN=Cc2cccc(F)c2)c2cc(F)ccc2[nH]1` were, in that order, 100%, 99% and 7%.
As to `N#Cc1ccc2c(c1)CN(C1CCC(NC(=O)/C=C/c3cc(C(F)(F)F)cc(C(F)(F)F)c3)CC1)CCC2` (stereo not drawn), the Inhibition in experiment [1] came out at 95%; in experiment [2], 4%; in experiment [3], 34%.
Regarding `O=C(Cc1c[nH]cn1)Nc1cccc(-c2cccc(-c3nc4ccccc4[nH]3)c2)c1`, the Inhibition in experiment [1] was 97%; in experiment [2], 60%; in experiment [3], 24%.
Consider `Cc1[nH]n(-c2cccc(Cl)c2)c(=O)c1-c1ccc(Cl)cc1`, for which the figures for the Inhibition in experiment [1], in experiment [2] and in experiment [3] were 99%, 41% and 0%, respectively.
The like results for `Cc1cccc2nc(-c3ccc(-c4cccc(NC(=O)Cc5c[nH]cn5)c4)cc3)[nH]c12` were, in that order, 98%, 21% and 13%.
Consider `CC1CN(c2ccc3occ(C(=O)Nc4ccc(-c5ccncc5)c(Cl)c4)c3c2)CC(C)N1C.Cl` (stereo not drawn), for which the Inhibition was 100% in experiment [1], 96% in experiment [2] and 14% in experiment [3].
With `N#Cc1cccc(C(=O)Nc2ccc(-c3nc4ccccc4[nH]3)cc2)c1`, the Inhibition in experiment [1] amounted to 91%; in experiment [2], 38%; in experiment [3], 33%.
In the case of `O=C(NCC1CCCCC1)c1cc(=O)c2ccccc2o1`, the Inhibition in experiment [1] was 98%; in experiment [2], 77%; in experiment [3], 0%.
The corresponding values for `O=C(Nc1cccc(CN2CCN(C(=O)c3ccccc3)CC2)c1)c1cccs1.O=C(O)C(F)(F)F` are 95%, 97% and 15%.
As to `O=C(c1ccccc1)N1COCC(CCN2CCC(N3CCCC3)CC2)(c2ccc(Cl)c(Cl)c2)C1` (stereo not drawn), the Inhibition in experiment [1] turned out to be 83%; in experiment [2], 9%; in experiment [3], 18%.
`CCCc1ccc(N2C(N)=NC(N)=NC2(C)C)cc1.Cl`: the Inhibition in experiment [1] came out at 94%; in experiment [2] it was 0%; in experiment [3], 59%.
The like results for `Cc1ccc(NC(=O)Nc2ccccc2F)cc1-c1ccc(C(=O)Nc2ccncc2)cc1` were, in that order, 99%, 54% and 36%.
In the case of `CC(=O)O.CCc1cc2c(cc1CC)CC(NC[C@@H](O)c1ccc(O)c3[nH]c(=O)ccc13)C2`, the results for the Inhibition in experiment [1], in experiment [2] and in experiment [3] were 100%, 9% and 0%, respectively.
`Br.CC1(C)NC(N)=NC(=N)N1OCCCOc1cc(Cl)ccc1Cl`: the Inhibition was found to be 96% in experiment [1], 96% in experiment [2] and 64% in experiment [3].
`COc1ccc(CN2CCC(CNCC(c3ccccc3)c3ccccc3)CC2)cc1.O=C(O)C(F)(F)F`: the figures for the Inhibition in experiment [1], in experiment [2] and in experiment [3] were 100%, 95% and 84%, respectively.
Turning to `CC(C)(C)c1ccc(CN2CCC(CNC(=O)c3cc(-c4ccccc4)nc4ccccc34)CC2)cc1`, the Inhibition worked out at 89% in experiment [1], 36% in experiment [2] and 33% in experiment [3].
The corresponding values for `COc1cccc2cc(C(=O)N[C@@H](CC(C)C)C(=O)NC3CC[C@@H](C)N(C(=O)Nc4ccncc4)CC3=O)oc12` (stereo partly drawn) are 95%, 90% and 7%.
For `O=C(Nc1cc(Cl)ccc1O)c1cnn2c(C(F)(F)F)cc(-c3cccs3)nc12`, the values for the Inhibition in experiment [1], in experiment [2] and in experiment [3] were 100%, 74% and 8%, respectively.
For `CC(O)C(C)(CO)NCc1ccc2c3c(cccc13)-c1ccccc1-2.Cl` (stereo not drawn), the Inhibition in experiment [1] was found to be 95%; in experiment [2], 85%; in experiment [3], 81%.
Turning to `COc1ccc(-c2cccc(NC(=O)c3cccc(C#N)c3)c2)cc1CNC(C)C.O=C(O)C(F)(F)F`, the Inhibition in experiment [1] amounted to 100%; in experiment [2], 51%; in experiment [3], 22%.
Consider `CCN(CCCN1CCCCC1)c1cc(C)nc(Nc2cccc(C(F)(F)F)c2C)n1.O=C(O)C(F)(F)F`, for which the Inhibition is 99% in experiment [1], 37% in experiment [2] and 57% in experiment [3].
The corresponding values for `COc1ccc(NC(=O)Nc2cccc(-c3cccc(-c4nc5cc(F)ccc5[nH]4)c3)c2)cc1` are 99%, 39% and 59%.
Turning to `Cc1cc(NCCC(=O)Nc2ccccc2)nc(NCCOc2ccccc2)n1.O=C(O)C(F)(F)F`, the Inhibition stood at 100% in experiment [1], 9% in experiment [2] and 5% in experiment [3].
As for `CC(=O)Nc1ccc(C(=O)Nc2cccc(-c3ccc(-c4nc5cc(C(F)(F)F)ccc5[nH]4)s3)c2)cn1`, the values for the Inhibition in experiment [1], in experiment [2] and in experiment [3] were 100%, 98% and 42%, respectively.
